Data taken from the supplement of paper PMC8975748.
Counter-ions that a name gives are not always drawn.

System: Saccharomyces cerevisiae BY4741 SeMeCo community
Assay: z-score of subpopulation abundance vs DMSO median, subpopulation auxotrophic for HU; higher = larger share of this subpopulation than in DMSO controls
Settings: 10 µM; 24 h; SM minimal medium; subpopulation (auxotrophy): HU
Experimental: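 Fluorescent four-plasmid SeMeCo (self-establishing metabolically cooperating S. cerevisiae BY4741 community; plasmids pH-mRuby2, pL-mWasabi, pU-eCFP, pM-TagRFP657) was grown 24 h in minimal SM medium with each Selleck FDA-approved drug at 10 µM in 384-well plates. Cells were fixed and imaged by high-content confocal microscopy. For each auxotrophic subpopulation (and the prototroph), a z-score gives the deviation from the DMSO vehicle-control population median.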

Structure (SMILES)	z-score of subpopulation abundance
O=C1NC(=O)C(c2ccccc2)(c2ccccc2)N1 [Phenytoin]	-0.49
N[C@@H](C(=O)N[C@@H]1C(=O)N2C(C(=O)O)=C(Cl)CS[C@H]12)c1ccccc1 [Cefaclor]	0.41
OCCOCCN1CCN(C2=Nc3ccccc3Sc3ccccc32)CC1 [Quetiapine Fumarate]	-0.61
CN(C)CCC=C1c2ccccc2C=Cc2ccccc21 [Cyclobenzaprine HCl]	0.59
Nc1nc(N)c2nc(-c3ccccc3)c(N)nc2n1 [Triamterene]	-7.52
NC(=O)C(c1ccccc1)(c1ccccc1)[C@@H]1CCN(CCc2ccc3c(c2)CCO3)C1 [Darifenacin HBr]	-0.14
CCc1c2c(nc3ccc(OC(=O)N4CCC(N5CCCCC5)CC4)cc13)-c1cc3c(c(=O)n1C2)COC(=O)[C@]3(O)CC [Irinotecan HCl Trihydrate]	-0.6
CC[N+](CC)(CC)CCOc1cccc(OCC[N+](CC)(CC)CC)c1OCC[N+](CC)(CC)CC [Gallamine Triethiodide]	0.25
CN(C)C[C@@H]1CCn2cc(c3ccccc32)C2=C(C(=O)NC2=O)c2cn(c3ccccc23)CCO1	-0.03
CCCCCOc1ccc(-c2ccc(-c3ccc(C(=O)N[C@H]4C[C@@H](O)[C@@H](O)NC(=O)[C@@H]5[C@@H](O)[C@@H](C)CN5C(=O)[C@H]([C@@H](C)O)NC(=O)[C@H]([C@H](O)[C@@H](O)c5ccc(O)cc5)NC(=O)[C@@H]5C[C@@H](O)CN5C(=O)[C@H]([C@@H](C)O)NC4=O)cc3)cc2)cc1	17.2
C#C[C@]1(O)CC[C@H]2[C@@H]3CCC4=CCCC[C@@H]4[C@H]3CC[C@@]21C [Lynestrenol]	0.4
CC(=O)OCC1=C(C(=O)O)N2C(=O)C(NC(=O)CSC(=NC(C)C)NC(C)C)C2SC1 (stereo not given) [Cefathiamidine]	-0.62
CN(C)CCCN1c2ccccc2Sc2ccc(Cl)cc21 [Chlorpromazine HCl]	-0.02
CC1=CC[C@@](O)(C(C)C)CC1 [Terpinen-4-ol]	0.31
CC[C@H](C)C(=O)O[C@H]1C[C@H](O)C=C2C=C[C@H](C)[C@H](CC[C@@H](O)C[C@@H](O)CC(=O)O)[C@H]21 [Pravastatin]	1.19
CC1(C)S[C@@H]2[C@H](NC(=O)Cc3ccccc3)C(=O)N2[C@H]1C(=O)O.CCN(CC)CCOC(=O)c1ccc(N)cc1 [Penicillin G Procaine]	0.54
COCCCOc1ccnc(C[S+]([O-])c2nc3ccccc3[nH]2)c1C (stereo not given) [Rebeprazole sodium]	-0.49
CO[C@@]1(NC(=O)CSC[C@@H](N)C(=O)O)C(=O)N2C(C(=O)O)=C(CSc3nnnn3C)CS[C@@H]21 [Cefminox Sodium]	0.16
CO/N=C(\C(=O)N[C@@H]1C(=O)N2C(C(=O)[O-])=C(C[N+]3(C)CCCC3)CS[C@H]12)c1csc(N)n1 [Cefepime Dihydrochloride Monohydrate]	-0.45
CC(=O)OCC1=C(C(=O)O)N2C(=O)[C@@H](NC(=O)Cc3cccs3)[C@H]2SC1 [Cephalothin]	-0.81

Structure (SMILES)	z-score of subpopulation abundance
CC(C)C(=O)Oc1ccc(CO)cc1[C@H](CCN(C(C)C)C(C)C)c1ccccc1 [Fesoterodine Fumarate]	-0.72
Nc1nc2c(ncn2COCCO)c(=O)[nH]1 [Aciclovir]	-0.91
CN1CCN(c2cc3c(cc2F)c(=O)c(C(=O)O)cn3-c2ccc(F)cc2)CC1 [Difloxacin hydrochloride]	-0.87
OCc1ccc(Cl)cc1Cl [2,4-dichlorobenzyl alcohol]	-0.65
CCc1nc(N)nc(N)c1-c1ccc(Cl)cc1 [Pyrimethamine]	-0.29
O=C(NCCN1CCOCC1)c1ccc(Cl)cc1	-1.32
CCC(C)(C)c1ccc(CC(C)CN2C[C@@H](C)O[C@@H](C)C2)cc1 (stereo not given in full) [Amorolfine HCl]	5.04
COc1ccc(CN2CCN(C(c3ccc(F)cc3)c3ccc(F)cc3)CC2)c(OC)c1OC [Lomerizine 2HCl]	0.22
C[C@@H]1CN(c2c(F)c(N)c3c(=O)c(C(=O)O)cn(C4CC4)c3c2F)C[C@H](C)N1 [Sparfloxacin]	-0.11
CCN1CCCC1CNC(=O)c1cc(S(N)(=O)=O)ccc1OC (stereo not given) [Sulpiride]	-0.14
COc1ccc(C2CNC(=O)C2)cc1OC1CCCC1 (stereo not drawn) [S- (+)-Rolipram]	-0.33
CCC(=O)O[C@@H]1CC(=O)O[C@H](C)C/C=C/C=C/[C@H](O)[C@H](C)C[C@H](CC=O)[C@H](O[C@@H]2O[C@H](C)[C@@H](O[C@H]3C[C@@](C)(O)[C@@H](OC(=O)CC)[C@H](C)O3)[C@H](N(C)C)[C@H]2O)[C@H]1OC [Midecamycin]	0.44
Cc1cc(NS(=O)(=O)c2ccc(N)cc2)no1 [Sulfamethoxazole sodium]	0.96
CN1CCN(C2=Nc3ccccc3Oc3ccc(Cl)cc32)CC1 [Loxapine Succinate]	0.53
O=C(N[C@H](CO)[C@H](O)c1ccc([N+](=O)[O-])cc1)C(Cl)Cl [Chloramphenicol]	0.66
Clc1ccc(C(Cn2ccnc2)OCc2ccc(Sc3ccccc3)cc2)c(Cl)c1 (stereo not given) [Fenticonazole Nitrate]	28.7
CO[C@H]1C[C@@H]2CC[C@@H](C)[C@@](O)(O2)C(=O)C(=O)N2CCCC[C@H]2C(=O)O[C@H]([C@H](C)C[C@@H]2CC[C@@H](OCCO)[C@H](OC)C2)CC(=O)[C@H](C)/C=C(\C)[C@@H](O)[C@@H](OC)C(=O)[C@H](C)C[C@H](C)/C=C/C=C/C=C/1C [Everolimus (RAD001)]	27.1
O=C1NCC2(CCN(CCc3ccccc3)CC2)O1 [Fenspiride HCl]	-0.8
C[C@@H](O)[C@H]1C(=O)N2C(C(=O)[O-])=C(SC3Cn4cnc[n+]4C3)[C@H](C)[C@H]12 (stereo not given in full) [Biapenem]	-0.36
CN1[C@@H]2CC[C@H]1C[C@@H](OC(c1ccccc1)c1ccccc1)C2 [Benztropine mesylate]	-0.54
